# Measured values from article PMC7862700, “An all-to-all approach to the identification of sequence-specific readers for epigenetic DNA modifications on cytosine”.
# Legend:
# Experiment in all cases: DAPPL (digital affinity profiling via proximity ligation, sequencing); 10 mM Tris-HCl pH 7.5, 50 mM NaCl, 1 mM DTT, 4% glycerol, room temperature, 30 min; GST-TFs on glutathione beads, 16-mer random dsDNA library, 0.1% formaldehyde crosslink after washing; high values mean tight binding
# Details in all cases: protein: recombinant; tags: N-terminal GST; dsDNA, one strand shown
# [1] = target: T1, FLI1 (Homo sapiens, UniProt Q01543 1-452)
# T1 sequence: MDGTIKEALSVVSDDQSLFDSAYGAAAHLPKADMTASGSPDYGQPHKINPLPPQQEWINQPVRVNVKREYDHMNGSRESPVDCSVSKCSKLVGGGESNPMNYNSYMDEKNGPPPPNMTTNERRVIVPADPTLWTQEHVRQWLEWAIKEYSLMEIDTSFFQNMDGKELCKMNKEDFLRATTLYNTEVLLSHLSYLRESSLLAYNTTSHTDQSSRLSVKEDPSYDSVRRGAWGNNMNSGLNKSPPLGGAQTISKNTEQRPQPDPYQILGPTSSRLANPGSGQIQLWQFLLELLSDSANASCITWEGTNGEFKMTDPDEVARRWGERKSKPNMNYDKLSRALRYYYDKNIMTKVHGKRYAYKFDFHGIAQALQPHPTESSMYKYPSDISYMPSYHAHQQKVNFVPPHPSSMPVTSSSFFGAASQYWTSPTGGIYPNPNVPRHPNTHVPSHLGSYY
# Method in brief: (§1)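 Pools were built from human transcription factors expressed in yeast as GST fusions, captured on glutathione beads and DNA-barcoded, along with a tag-only sample. Incubation with 200 nmole of a 16-mer random double-stranded DNA library lasted 30 min at room temperature in Tris/NaCl/DTT/glycerol buffer, and was followed by washing, 0.1% formaldehyde crosslinking, proximity ligation, PCR amplification and Illumina NextSeq500 sequencing. Binding signal is the quotient of each hexamer's read frequency for a factor and its frequency for the tag-only sample.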
# [2] = target: T2, ELK1 (Homo sapiens, UniProt P19419 1-428)
# T2 sequence: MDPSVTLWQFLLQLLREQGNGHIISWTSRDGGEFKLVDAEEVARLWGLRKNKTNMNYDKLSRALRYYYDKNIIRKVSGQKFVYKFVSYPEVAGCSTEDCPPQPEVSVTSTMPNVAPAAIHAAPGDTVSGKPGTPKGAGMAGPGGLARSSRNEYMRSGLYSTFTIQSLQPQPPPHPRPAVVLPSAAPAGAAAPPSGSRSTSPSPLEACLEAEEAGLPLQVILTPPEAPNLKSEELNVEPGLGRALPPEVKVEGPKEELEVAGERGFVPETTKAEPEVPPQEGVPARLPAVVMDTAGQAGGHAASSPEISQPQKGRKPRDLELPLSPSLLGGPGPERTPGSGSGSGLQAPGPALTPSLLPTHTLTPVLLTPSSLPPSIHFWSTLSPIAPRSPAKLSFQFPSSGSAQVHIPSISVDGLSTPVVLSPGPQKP
# Method in brief: as §1
# [3] = target: T3, GABPA (Homo sapiens, UniProt Q06546 1-454)
# T3 sequence: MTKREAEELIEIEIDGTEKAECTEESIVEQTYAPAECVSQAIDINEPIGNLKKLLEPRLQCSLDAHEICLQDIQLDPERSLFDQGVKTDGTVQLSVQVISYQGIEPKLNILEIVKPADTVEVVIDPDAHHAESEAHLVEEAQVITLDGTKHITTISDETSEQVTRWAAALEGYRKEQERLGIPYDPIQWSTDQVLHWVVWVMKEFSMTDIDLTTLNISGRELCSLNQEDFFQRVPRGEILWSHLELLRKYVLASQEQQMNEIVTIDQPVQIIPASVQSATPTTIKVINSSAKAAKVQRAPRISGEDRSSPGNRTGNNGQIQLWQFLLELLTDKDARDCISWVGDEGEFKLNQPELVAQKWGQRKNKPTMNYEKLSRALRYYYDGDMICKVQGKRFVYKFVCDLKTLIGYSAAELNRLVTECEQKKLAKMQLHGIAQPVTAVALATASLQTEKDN
# Method in brief: as §1
# [4] = target: T4, ERG (Homo sapiens, UniProt P11308 1-479)
# T4 sequence: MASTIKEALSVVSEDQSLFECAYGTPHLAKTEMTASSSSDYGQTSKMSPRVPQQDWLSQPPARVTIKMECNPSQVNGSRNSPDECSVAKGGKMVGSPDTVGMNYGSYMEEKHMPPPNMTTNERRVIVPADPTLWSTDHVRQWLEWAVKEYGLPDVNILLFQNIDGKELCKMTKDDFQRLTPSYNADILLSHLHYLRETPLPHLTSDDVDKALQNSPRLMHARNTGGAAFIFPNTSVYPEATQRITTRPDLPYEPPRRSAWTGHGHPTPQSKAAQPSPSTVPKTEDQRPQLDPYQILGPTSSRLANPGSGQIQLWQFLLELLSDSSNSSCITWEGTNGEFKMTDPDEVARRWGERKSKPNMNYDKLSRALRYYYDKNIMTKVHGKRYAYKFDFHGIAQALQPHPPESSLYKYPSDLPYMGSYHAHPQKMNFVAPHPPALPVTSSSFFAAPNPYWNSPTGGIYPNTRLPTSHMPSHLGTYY
# Method in brief: as §1
# [5] = target: ELF1 (Homo sapiens, UniProt P32519 1-619)
# Chain of ELF1 (P32519 whole entry): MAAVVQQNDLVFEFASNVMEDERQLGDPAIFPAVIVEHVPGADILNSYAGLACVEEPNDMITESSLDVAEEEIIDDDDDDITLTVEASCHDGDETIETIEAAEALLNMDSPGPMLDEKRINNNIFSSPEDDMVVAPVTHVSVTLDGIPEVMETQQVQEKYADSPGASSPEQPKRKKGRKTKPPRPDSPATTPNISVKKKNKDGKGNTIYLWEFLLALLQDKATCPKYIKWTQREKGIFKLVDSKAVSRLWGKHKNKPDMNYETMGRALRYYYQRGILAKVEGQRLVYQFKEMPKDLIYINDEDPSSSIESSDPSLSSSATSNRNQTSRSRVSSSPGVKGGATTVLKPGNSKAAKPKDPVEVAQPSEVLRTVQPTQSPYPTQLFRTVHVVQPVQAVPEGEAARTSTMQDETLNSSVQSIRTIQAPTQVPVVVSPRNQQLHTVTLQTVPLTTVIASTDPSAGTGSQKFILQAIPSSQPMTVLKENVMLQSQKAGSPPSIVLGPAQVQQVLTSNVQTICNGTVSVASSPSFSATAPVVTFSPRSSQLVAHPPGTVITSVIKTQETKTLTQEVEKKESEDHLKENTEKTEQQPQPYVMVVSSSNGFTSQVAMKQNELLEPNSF
# Method in brief: as §1
# [6] = target: T5, EHF (Homo sapiens, UniProt Q9NZC4 1-300)
# T5 sequence: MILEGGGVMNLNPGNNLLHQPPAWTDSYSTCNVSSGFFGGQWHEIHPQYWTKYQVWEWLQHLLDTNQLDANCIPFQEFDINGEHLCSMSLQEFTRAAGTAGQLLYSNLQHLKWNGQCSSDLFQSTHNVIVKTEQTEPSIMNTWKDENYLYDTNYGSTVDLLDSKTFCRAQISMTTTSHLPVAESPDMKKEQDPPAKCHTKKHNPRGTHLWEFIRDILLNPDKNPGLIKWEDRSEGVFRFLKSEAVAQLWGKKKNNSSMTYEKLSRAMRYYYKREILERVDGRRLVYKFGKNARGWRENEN
# Method in brief: as §1
# [7] = target: SPI1 (Homo sapiens, UniProt P17947 1-270)
# Method in brief: as §1
# [8] = target: SPIB (Homo sapiens, UniProt Q01892 1-262)
# Chain of SPIB (Q01892 whole entry): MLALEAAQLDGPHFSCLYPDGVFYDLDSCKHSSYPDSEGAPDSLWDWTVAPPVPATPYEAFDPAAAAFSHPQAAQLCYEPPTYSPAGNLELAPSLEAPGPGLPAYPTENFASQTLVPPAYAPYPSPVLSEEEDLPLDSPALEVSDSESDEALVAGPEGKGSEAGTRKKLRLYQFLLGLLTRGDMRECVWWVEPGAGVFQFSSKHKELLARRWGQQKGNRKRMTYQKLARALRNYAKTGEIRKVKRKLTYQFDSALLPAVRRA
# Method in brief: as §1
# [9] = target: T6, ELK3 (Homo sapiens, UniProt P41970 1-407)
# T6 sequence: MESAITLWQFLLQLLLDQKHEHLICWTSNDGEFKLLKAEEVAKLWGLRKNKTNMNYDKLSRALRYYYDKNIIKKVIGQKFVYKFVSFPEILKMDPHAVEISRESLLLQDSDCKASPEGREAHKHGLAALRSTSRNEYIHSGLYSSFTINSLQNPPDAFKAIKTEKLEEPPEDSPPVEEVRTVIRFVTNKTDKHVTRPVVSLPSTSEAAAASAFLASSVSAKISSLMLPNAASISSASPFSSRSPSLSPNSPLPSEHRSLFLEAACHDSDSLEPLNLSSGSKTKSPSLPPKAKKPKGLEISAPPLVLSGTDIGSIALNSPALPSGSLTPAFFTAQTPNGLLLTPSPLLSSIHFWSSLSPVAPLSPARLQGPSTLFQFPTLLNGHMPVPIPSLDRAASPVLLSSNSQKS
# Method in brief: as §1
Sequence,binding signal [1],binding signal [2],binding signal [3],binding signal [4],binding signal [5],binding signal [6],binding signal [7],binding signal [8],binding signal [9]
TATTCT,"1.45 fold enrichment (6-mer frequency, TF over GST control)","1.28 fold enrichment (6-mer frequency, TF over GST control)","1.43 fold enrichment (6-mer frequency, TF over GST control)","1.31 fold enrichment (6-mer frequency, TF over GST control)","1.33 fold enrichment (6-mer frequency, TF over GST control)","1.39 fold enrichment (6-mer frequency, TF over GST control)","1.31 fold enrichment (6-mer frequency, TF over GST control)","1.19 fold enrichment (6-mer frequency, TF over GST control)","1.33 fold enrichment (6-mer frequency, TF over GST control)"
ATCCAT,"1.22 fold enrichment (6-mer frequency, TF over GST control)","1.17 fold enrichment (6-mer frequency, TF over GST control)","1.16 fold enrichment (6-mer frequency, TF over GST control)","1.11 fold enrichment (6-mer frequency, TF over GST control)","1.14 fold enrichment (6-mer frequency, TF over GST control)","1.14 fold enrichment (6-mer frequency, TF over GST control)","1.07 fold enrichment (6-mer frequency, TF over GST control)","1.18 fold enrichment (6-mer frequency, TF over GST control)","1.2 fold enrichment (6-mer frequency, TF over GST control)"
CTCTGA,"1.18 fold enrichment (6-mer frequency, TF over GST control)","1.32 fold enrichment (6-mer frequency, TF over GST control)","1.22 fold enrichment (6-mer frequency, TF over GST control)","1.21 fold enrichment (6-mer frequency, TF over GST control)","1.25 fold enrichment (6-mer frequency, TF over GST control)","1.3 fold enrichment (6-mer frequency, TF over GST control)","1.17 fold enrichment (6-mer frequency, TF over GST control)","1.31 fold enrichment (6-mer frequency, TF over GST control)","1.12 fold enrichment (6-mer frequency, TF over GST control)"
